Records with an inconclusive call do not appear. Unmarked numbers belong to inactive results. Calls of active or inactive are those of the source. Calls come from the whole dose curve; as a rule, active = well fitted curve in the direction sought with a large enough effect; inconclusive = small, poorly fitted or top-dose-only effect, or another doubt; inactive = no such curve, though single readings can be large; an effect the other way counts as inactive or inconclusive.
Target: ATP-dependent 6-phosphofructokinase (Trypanosoma brucei brucei) (UniProt O15648)
Sequence (O15648 whole entry, looked up): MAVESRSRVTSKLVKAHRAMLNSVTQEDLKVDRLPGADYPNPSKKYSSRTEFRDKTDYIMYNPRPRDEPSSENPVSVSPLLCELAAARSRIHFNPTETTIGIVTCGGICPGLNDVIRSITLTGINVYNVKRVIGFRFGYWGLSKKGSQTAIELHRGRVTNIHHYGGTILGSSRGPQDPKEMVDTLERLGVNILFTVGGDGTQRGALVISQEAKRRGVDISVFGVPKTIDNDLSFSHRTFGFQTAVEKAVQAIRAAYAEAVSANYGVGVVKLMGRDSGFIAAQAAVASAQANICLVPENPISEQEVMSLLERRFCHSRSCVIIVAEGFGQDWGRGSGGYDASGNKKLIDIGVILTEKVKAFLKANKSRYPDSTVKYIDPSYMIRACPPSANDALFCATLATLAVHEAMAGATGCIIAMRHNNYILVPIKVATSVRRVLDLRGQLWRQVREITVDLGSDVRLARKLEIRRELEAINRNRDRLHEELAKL
Assay: qHTS Assay to Find Inhibitors of T. brucei phosphofructokinase: hit validation (AID 492961);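 for activity change, negative = inhibition: luminescence reports ADP formed as PFK phosphorylates fructose-6-phosphate with ATP; % is set by controls: 0 for no effect and ±100 for the full control effect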
Details: T. brucei PFK, ADP-Glo luminescence; series mostly up to 51.4 µM; activity change, negative = inhibition: at the top concentration
Outline: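 Reaction: 0.1 M triethanolamine pH 8.0, 5 mM MgCl2, F6P 0.5 mM, ATP 0.1 mM, PFK 1.25 nM, 45 min RT. Read-out: ADP-Glo luminescence. Analysis: concentration-response fits, classed by r2 and efficacy.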
Potency is the fitted concentration of half-maximal effect.

Row | SMILES | Potency | activity change, negative = inhibition
1 | O=c1c2ccccc2[se]n1-c1ccccc1 | 11.2 µM (active) | 
2 | c1ccc2cc(CC3=NCCN3)ccc2c1 |  | 9.47%
3 | C=CCN(C1=NCCN1)c1c(Cl)cccc1Cl |  | -11.2%
4 | N#CC(C#N)=Cc1cc(O)c(O)c(O)c1 |  | -6.78%
5 | CNC(=O)OCC[N+](C)(C)C |  | 9.7%
6 | C[N+]1(C)C2CCC1CC(OC(=O)c1c[nH]c3ccccc13)C2 (stereo unspecified) |  | 0%

Tested on: not listed separately
Assay: Validation screen for small molecules that induce genotoxicity in human embryonic kidney (HEK293T) cells expressing luciferase-tagged ELG1 (AID 493106); for activity change, positive = ELG1 induction: 0% is about no effect
Details: luminescence; series mostly up to 46.1 µM; activity change, positive = ELG1 induction: at the top concentration
Outline: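 Reporter-gene quantitative HTS in HEK293T cells carrying luciferase-tagged ELG1, whose level climbs under genotoxic stress. Compound exposure lasts 16 hr at 37 °C before luciferase detection.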

Row | SMILES | activity change, positive = ELG1 induction | Potency
7 | CCCC[N+]1(C)C2CC(OC(=O)[C@H](CO)c3ccccc3)CC1C1OC12 (stereo partly specified) | -4.27% | 
8 | CC(N)Cc1c[nH]c2ccc(O)cc12 (stereo unspecified) | -8.31% | 
9 | COc1ccc2c(c1)[C@@]13CCCC[C@H]1[C@@H](C2)NCC3 | -9.99% | 
10 | O=c1c2ccccc2[se]n1-c1ccccc1 | 6.98% | 
11 | c1ccc2cc(CC3=NCCN3)ccc2c1 | -8.58% | 
12 | Ic1ccccc1CNC1C2CCN(CC2)C1C(c1ccccc1)c1ccccc1 (stereo unspecified) | -26.4% | 
13 | OCc1cnc[nH]1 | -2.71% | 
14 | CC(C)NP(=O)(NC(C)C)OP(=O)(NC(C)C)NC(C)C | -5.03% | 
15 | C=CCN(C1=NCCN1)c1c(Cl)cccc1Cl | -3.61% | 
16 | C[N+]1(C)CCc2cc3c(cc2[C@H]1[C@@H]1OC(=O)c2c1ccc1c2OCO1)OCO3 | -1.05% | 
17 | COc1ccc(CNC(=O)/C=C/c2ccc3[nH]cc(CCN(C)C)c3c2)cc1 | -0.301% | 
18 | CO[C@H]1CC=C2CCN3CCC4=C(CC(=O)OC4)[C@]23C1 | -2.23% | 
19 | CCCCCCCCCCCCCC(=O)O[C@@H]1[C@@H](C)[C@@]2(O)[C@@H](C=C(CO)C[C@@]3(O)C(=O)C(C)=C[C@@H]23)C2C(C)(C)[C@@]21OC(C)=O (stereo partly specified) |  | 0.0041 µM (active)
20 | Oc1ccc2c3c1O[C@H]1c4[nH]c5ccccc5c4C[C@@]4(O)C(C2)N(CC2CC2)CCC314 (stereo partly specified) | -8.43% | 
21 | CN1CC[C@@]2(C)c3cc(O)ccc3N(C)C12 (stereo partly specified) | -3.73% | 
22 | C[N+](C)(C)CC#CCOC(=O)Nc1cccc(Cl)c1 | -4.42% | 
23 | Oc1ccc2c3c1O[C@H]1c4oc5ccccc5c4C[C@@]4(O)C(C2)N(CC2CC2)CCC314 (stereo partly specified) | 0.572% | 
24 | CN1CCC(c2c[nH]c3ccc(O)cc23)CC1 | -7.7% | 

Row | SMILES | activity change, positive = ELG1 induction | Potency
25 | COC(=O)N1CCN(C(=O)Cc2ccc(Cl)c(Cl)c2)C(CN2CCCC2)C1 (stereo unspecified) | 1.59% | 
26 | COc1ccc2c(c1)C13CCCCC1C(C2)N(C)CC3 (stereo unspecified) | -6.8% | 
27 | C[C@]12Cc3cn4c(nc3C=C1CCC1C2CC[C@@]2(C)[C@H]1CC[C@@]2(O)C#N)nc1ccccc14 (stereo partly specified) | -25.2% | 
28 | CCCn1c(=O)c2[nH]c(C3CCCC3)nc2n(CCCOC(=O)c2ccc(S(=O)(=O)F)cc2)c1=O | -11.6% | 
29 | Cc1cc([C@@H]2CCCN2C)on1 | -1.17% | 
30 | N=C(N)c1ccc(CS(=O)(=O)F)cc1 | -2.44% | 
31 | C[N+]1(C)CCOC(O)(c2ccc(-c3ccc(C4(O)C[N+](C)(C)CCO4)cc3)cc2)C1 (stereo unspecified) | -0.963% | 
32 | C[N+]1(C)C2CCC1CC(OC(=O)c1c[nH]c3ccccc13)C2 (stereo unspecified) | -7.19% | 
33 | NC(N)=Nc1ccc2[nH]c3c(c2c1)C[C@@]1(O)[C@H]2Cc4ccc(O)c5c4[C@@]1(CCN2CC1CC1)[C@H]3O5 | 3.76% | 
34 | Nc1ccc(CCN2CCN(c3cccc(C(F)(F)F)c3)CC2)cc1 | -12.6% | 
35 | Cc1[nH]c2ccc(O)cc2c1CCN | -5.6% | 
36 | CC(=O)c1c(O)c(C)c(O)c(Cc2c(O)c3c(c(C(=O)/C=C/c4ccccc4)c2O)OC(C)(C)C=C3)c1O | -14.4% | 
37 | C=CCN1CC[C@]23c4c5ccc(O)c4O[C@H]2/C(=N/NC(=O)c2ccccc2)CC[C@@]3(O)[C@H]1C5 | -4.15% | 
38 | C[C@@H]1O[C@H](C[N+](C)(C)C)CS1 | 1.2% | 
39 | CC(N)Cc1c[nH]c2ccc(OCc3cccs3)cc12 (stereo unspecified) | -5.33% | 
40 | NC(C(=O)O)c1cc(=O)[nH]o1 (stereo unspecified) | -6.41% | 
41 | CN(N=O)c1cc(O)ccc1O | -10.6% | 

Target: ATPase family AAA domain-containing protein 5 (Homo sapiens) (UniProt Q96QE3)
Sequence (Q96QE3 whole entry, looked up, the tested form may be a part): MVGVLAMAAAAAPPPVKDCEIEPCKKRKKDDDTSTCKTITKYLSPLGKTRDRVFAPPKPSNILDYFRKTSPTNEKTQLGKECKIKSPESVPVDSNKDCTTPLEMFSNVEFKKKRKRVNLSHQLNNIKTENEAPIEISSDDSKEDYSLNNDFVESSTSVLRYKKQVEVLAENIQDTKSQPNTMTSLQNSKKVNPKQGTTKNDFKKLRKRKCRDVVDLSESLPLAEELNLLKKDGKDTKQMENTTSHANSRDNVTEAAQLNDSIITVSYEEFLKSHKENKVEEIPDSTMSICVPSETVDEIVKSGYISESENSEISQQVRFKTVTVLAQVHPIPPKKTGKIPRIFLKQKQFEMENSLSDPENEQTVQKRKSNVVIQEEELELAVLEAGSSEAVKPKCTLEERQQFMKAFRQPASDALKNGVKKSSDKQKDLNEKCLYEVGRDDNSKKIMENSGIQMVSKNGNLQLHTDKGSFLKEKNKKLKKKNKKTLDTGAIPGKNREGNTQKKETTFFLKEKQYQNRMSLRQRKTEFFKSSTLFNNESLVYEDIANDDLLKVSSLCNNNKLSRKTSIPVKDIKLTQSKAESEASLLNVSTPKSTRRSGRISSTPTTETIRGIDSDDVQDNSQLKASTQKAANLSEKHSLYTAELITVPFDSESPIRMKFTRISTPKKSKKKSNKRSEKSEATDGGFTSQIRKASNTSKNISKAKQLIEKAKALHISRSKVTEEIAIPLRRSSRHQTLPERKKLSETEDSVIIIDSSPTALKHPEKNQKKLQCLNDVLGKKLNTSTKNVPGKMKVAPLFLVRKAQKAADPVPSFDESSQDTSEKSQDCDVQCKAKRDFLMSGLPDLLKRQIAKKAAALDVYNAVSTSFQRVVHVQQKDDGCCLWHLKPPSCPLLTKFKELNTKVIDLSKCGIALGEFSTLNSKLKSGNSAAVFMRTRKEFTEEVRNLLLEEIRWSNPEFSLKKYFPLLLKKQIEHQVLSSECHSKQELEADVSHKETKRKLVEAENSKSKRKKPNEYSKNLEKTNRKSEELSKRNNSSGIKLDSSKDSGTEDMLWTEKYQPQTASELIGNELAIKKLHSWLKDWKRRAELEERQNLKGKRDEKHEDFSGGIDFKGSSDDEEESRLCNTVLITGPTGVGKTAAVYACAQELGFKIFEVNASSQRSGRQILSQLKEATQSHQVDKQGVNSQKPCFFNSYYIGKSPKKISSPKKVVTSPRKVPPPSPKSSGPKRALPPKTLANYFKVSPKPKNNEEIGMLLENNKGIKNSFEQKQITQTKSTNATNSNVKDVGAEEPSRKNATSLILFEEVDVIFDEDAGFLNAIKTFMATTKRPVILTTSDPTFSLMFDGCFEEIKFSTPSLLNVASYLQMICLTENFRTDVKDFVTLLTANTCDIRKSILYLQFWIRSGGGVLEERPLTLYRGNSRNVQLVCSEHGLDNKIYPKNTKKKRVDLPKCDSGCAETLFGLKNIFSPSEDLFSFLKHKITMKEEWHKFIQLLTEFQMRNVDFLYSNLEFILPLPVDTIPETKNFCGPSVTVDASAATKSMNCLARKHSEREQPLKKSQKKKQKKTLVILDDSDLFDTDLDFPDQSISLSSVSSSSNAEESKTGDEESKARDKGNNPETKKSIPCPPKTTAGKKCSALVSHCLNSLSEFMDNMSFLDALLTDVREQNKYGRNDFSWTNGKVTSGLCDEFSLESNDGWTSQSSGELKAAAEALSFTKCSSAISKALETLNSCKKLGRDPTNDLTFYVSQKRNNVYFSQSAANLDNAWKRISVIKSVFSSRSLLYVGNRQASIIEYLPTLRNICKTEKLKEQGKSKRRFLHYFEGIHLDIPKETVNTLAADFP
Assay: Validation screen for small molecules that inhibit ELG1-dependent DNA repair in human embryonic kidney (HEK293T) cells expressing luciferase-tagged ELG1 (AID 493107); note: nearly all actives have a fitted effect of over 70% in size;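 for activity change, negative = decrease: cells co-treated with the DNA-damaging agent 5-fluorouridine alongside compound; % is set by controls: 0 for no effect and ±100 for the full control effect; inhibitors lower the ELG1-luciferase luminescence signal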
Details: HEK293T ELG1-luciferase level, luminescence, 5-fluorouridine co-treatment, 16 h; series mostly up to 46.1 µM; activity change, negative = decrease: at the top concentration
Outline: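 Quantitative HTS in HEK293T cells carrying luciferase-tagged ELG1, stimulated with 5-fluorouridine alongside compound for 16 hr. Loss of luciferase signal marks inhibition of ELG1 response.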

Row | SMILES | activity change, negative = decrease | Potency
42 | CCCC[N+]1(C)C2CC(OC(=O)[C@H](CO)c3ccccc3)CC1C1OC12 (stereo partly specified) | 9.85% | 
43 | CC(N)Cc1c[nH]c2ccc(O)cc12 (stereo unspecified) | -10.7% | 
44 | COc1ccc2c(c1)[C@@]13CCCC[C@H]1[C@@H](C2)NCC3 | 12.9% | 
45 | c1ccc2cc(CC3=NCCN3)ccc2c1 | -14.5% | 
46 | Ic1ccccc1CNC1C2CCN(CC2)C1C(c1ccccc1)c1ccccc1 (stereo unspecified) |  | 16.4 µM (active)
47 | OCc1cnc[nH]1 | 5.64% | 
48 | CC(C)NP(=O)(NC(C)C)OP(=O)(NC(C)C)NC(C)C | 24.6% | 
49 | C=CCN(C1=NCCN1)c1c(Cl)cccc1Cl | -1.9% | 
50 | C[N+]1(C)CCc2cc3c(cc2[C@H]1[C@@H]1OC(=O)c2c1ccc1c2OCO1)OCO3 | -1.37% | 
51 | COc1ccc(CNC(=O)/C=C/c2ccc3[nH]cc(CCN(C)C)c3c2)cc1 | 7.76% | 
52 | CO[C@H]1CC=C2CCN3CCC4=C(CC(=O)OC4)[C@]23C1 | 13.6% | 
53 | Oc1ccc2c3c1O[C@H]1c4[nH]c5ccccc5c4C[C@@]4(O)C(C2)N(CC2CC2)CCC314 (stereo partly specified) | -1.33% | 
54 | CN1CC[C@@]2(C)c3cc(O)ccc3N(C)C12 (stereo partly specified) | -2.45% | 
55 | C[N+](C)(C)CC#CCOC(=O)Nc1cccc(Cl)c1 | -1.97% | 
56 | Oc1ccc2c3c1O[C@H]1c4oc5ccccc5c4C[C@@]4(O)C(C2)N(CC2CC2)CCC314 (stereo partly specified) | 19.2% | 
57 | CN1CCC(c2c[nH]c3ccc(O)cc23)CC1 | -19.7% | 
58 | COC(=O)N1CCN(C(=O)Cc2ccc(Cl)c(Cl)c2)C(CN2CCCC2)C1 (stereo unspecified) | 3.68% | 
59 | COc1ccc2c(c1)C13CCCCC1C(C2)N(C)CC3 (stereo unspecified) | -23.6% | 
60 | C[C@]12Cc3cn4c(nc3C=C1CCC1C2CC[C@@]2(C)[C@H]1CC[C@@]2(O)C#N)nc1ccccc14 (stereo partly specified) |  | 7.3 µM (active)
61 | CCCn1c(=O)c2[nH]c(C3CCCC3)nc2n(CCCOC(=O)c2ccc(S(=O)(=O)F)cc2)c1=O | -18.1% | 
62 | Cc1cc([C@@H]2CCCN2C)on1 | 33.5% | 
63 | N=C(N)c1ccc(CS(=O)(=O)F)cc1 | -6.01% | 
64 | C[N+]1(C)CCOC(O)(c2ccc(-c3ccc(C4(O)C[N+](C)(C)CCO4)cc3)cc2)C1 (stereo unspecified) | -5.45% | 
65 | C[N+]1(C)C2CCC1CC(OC(=O)c1c[nH]c3ccccc13)C2 (stereo unspecified) | 24.9% | 
66 | Nc1ccc(CCN2CCN(c3cccc(C(F)(F)F)c3)CC2)cc1 | 0.176% | 
67 | Cc1[nH]c2ccc(O)cc2c1CCN | -0.814% | 
68 | C=CCN1CC[C@]23c4c5ccc(O)c4O[C@H]2/C(=N/NC(=O)c2ccccc2)CC[C@@]3(O)[C@H]1C5 | -2.35% | 
69 | CC(N)Cc1c[nH]c2ccc(OCc3cccs3)cc12 (stereo unspecified) | 13.3% | 
70 | NC(C(=O)O)c1cc(=O)[nH]o1 (stereo unspecified) | 3.89% | 
71 | CN(N=O)c1cc(O)ccc1O | -14.5% | 
